Test results from PubChem BioAssay (NCI).
This is part of a sample that, as a whole, favours compounds with a hit. Of some 83,000 tested, about 20% had one in any assay.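 Growth was measured after 48 h exposure to one concentration of compound in 96-well plates. Values under 10 count as active.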 Unmarked numbers belong to inactive results. Calls of active or inactive are those of the source.

tested on: HL-60(TB) leukemia; test: NCI-60 one-dose screen, 48 h (100 = growth as untreated, 0 = no growth, -100 = all killed); settings: 10 µM unless noted

Row | SMILES | growth
1 | COc1cc(/C=C/c2cc(O)c(C(C)=O)c(O)c2)cc2c1O[C@]1(C)CC[C@@H](O)C(C)(C)[C@H]1C2 | 28.1%
2 | C=CCNC(=S)NN | 119%
3 | CSc1ccc(-c2n[nH]nc2-c2cc3ccccc3s2)cc1 | 38%
4 | CSC1=CC(=O)c2ccccc2C1=O | -49.5% (active)
5 | CCCCCCCCCCCCCC(=O)C(C)N (stereo not given) | 14.6%
6 | NC(=O)c1noc(C(=O)c2ccccc2)c1N | 93.7%
7 | CC(C)=CCc1ccc(O)c(=O)cc1C(C)C | -1.27% (active)
8 | Fc1ccc(CNc2c3ccccc3nc3ccccc23)cc1 | 21.3%
9 | COc1cc(C)cc2oc3oc(=O)c(C(=O)c4cc5cc(Br)ccc5o4)cc3c(=O)c12 | 103%
10 | COc1cccc2c1C(=O)c1c(O)c3c(c(O)c1C2=O)CC(O)(/C(C)=N/NC(=O)CCCCC(=O)N/N=C(\C)C1(O)Cc2c(O)c4c(c(O)c2C(OC2CC(N)C(O)C(C)O2)C1)C(=O)c1c(OC)cccc1C4=O)CC3OC1CC(N)C(O)C(C)O1 (stereo not given) | -9.19% [5 µM] (active)
11 | N#Cc1cccc(C2C3=C(COC3=O)N(CCO)c3cc4c(cc32)CCC4)c1 (stereo not given) | -27.2% (active)
12 | CCN1CCN(Cc2ccc(NC(=O)Nc3nc(-c4cc(OC)c(OC)c(OC)c4)cs3)cc2C(F)(F)F)CC1 | 8.19% (active)
13 | C(=C1c2ccccc2-c2ccccc21)c1ccccn1 | 52.3%
14 | COc1ccc(Cn2cc(COc3cc(/C=C/C(=O)c4cc(OC)c(OC)c(OC)c4)ccc3OC)nn2)cc1 | 80.3%
15 | O=C(NC1CCCC1)c1ccc(N2CCC(NCc3cccc(C(F)(F)F)c3)CC2)cc1 | 66.5%
16 | COc1ccc(-n2ncc3c4nc(OC)c(S(=O)(=O)c5ccccc5)cc4ccc32)cc1 | 107%
17 | COc1ccccc1Cn1cc2c(c1)-c1oncc1CC2 | 1.41% (active)
18 | COc1cc(CSc2nc3ccc(C)cc3c(=O)n2Cc2ccccc2)cc(OC)c1OC | 17%
19 | Cc1cc(Cl)ccc1Nc1nc(C(F)(F)F)ccc1C(=O)N/N=C/c1ccc(F)cc1 | -35.6% (active)
20 | CC1=C(C(=O)OCc2ccccc2)C(c2ccc3c(c2)OCO3)n2c(nc3ccccc32)N1 (stereo not given) | -14.7% (active)

Row | SMILES | growth
21 | COC(=O)[C@H](Cc1cn(C)cn1)NC(=O)[C@H](C)NC(=O)Nc1cc(C(F)(F)F)cc(C(F)(F)F)c1 | -70.4% [100 µM] (active)
22 | O/N=C1\CCC2CCCCC2C1 (stereo not given) | 98.8%
23 | COc1ccc(-c2nn(-c3ccc(NC(=O)c4cc(C(F)(F)F)cc(C(F)(F)F)c4)cc3)cc2-c2ccncc2)cc1Cl | 73.6%
24 | C[C@H]1[C@H](C)CC[C@]2(C(=O)OCCCC[P+](c3ccccc3)(c3ccccc3)c3ccccc3)CC[C@]3(C)C(=CC[C@@H]4[C@@]5(C)CC[C@H](OC(=O)C(Cl)Cl)C(C)(C)[C@@H]5CC[C@]43C)[C@H]12 | -54.3% (active)
25 | CCOC(=O)c1sc(N)nc1-c1ccccc1 | 98.3%
26 | Cc1ccc(C(C)C)c(OCc2ccc(C(=O)N/N=C/c3cccc(O)c3O)cc2)c1 | -4.57% (active)
27 | CCn1cnc2c1c(=O)[nH]c(=O)n2CC1CCC(CNS(=O)(=O)c2ccc(OC3CCOCC3)c(F)c2)CC1 (stereo not given) | 13.2%
28 | Cc1csc(Nc2nc(-c3ccccn3)nc(C(Cl)(Cl)Cl)n2)n1 | 77.4%
29 | CSc1nc2sc3cccc(Cl)c3n2c(=N)c1C#N | 91.8%
30 | CC1(C)OC(=O)C(c2ccsc2)C(=O)O1 | 112%
31 | C=C(C)[C@@H]1CC[C@]2(C(=O)N[C@@H](Cc3ccccc3)C(=O)OC)CC[C@]3(C)[C@H](CC[C@@H]4[C@@]5(C)CCC(=O)C(C)(C)[C@@H]5CC[C@]43C)[C@@H]12 | 56%
32 | COc1ccc(/C=N\NC(=O)c2ccc3nc(-c4ccc(Cl)cc4)[nH]c3c2)cc1 | 96.3%
33 | COc1cc(C2Nc3ccccc3S2)cc(CN2CCOCC2)c1O (stereo not given) | 80.6%
34 | CCN(CCCNc1cc2c(c(N)c1S(=O)(=O)O)C(=O)c1ccccc1C2=O)c1ccccc1 | 84.9%
35 | COc1ccc(-c2oc(=O)ccc2-c2cc(OC)c(OC)c(OC)c2)cc1F | 44.6%
36 | CC(C)CCSc1nc(-c2ccc(F)cc2)c(C#N)c(N2CCCCC2)n1 | 73.1%
37 | FC(F)(F)c1ccccc1-c1cn2c(ccc3ccccc32)n1 | 48.1%
38 | Nc1ccccc1-c1n[nH]c(=O)[nH]c1=O | 105%
39 | Cc1c(C(=N)C(C#N)C#N)c(=N)oc2c1ccc1ccccc12 | 65.2%
40 | O=C(O)c1cn(C2CC2)c2cc(N3CCN(S(=O)(=O)c4ccc(Cl)c(Cl)c4)CC3)c(F)cc2c1=O | -38.3% (active)
